An excerpt weighted towards active compounds, which were near 8% of everything screened.
MCF10A rereplic – induces DNA re-replication in MCF 10a normal breast cells | 350,000 compounds, 2.9% hits | Potency, µM (top dose mostly 46.1 µM), usual class: activators | AID 624296 | MCF 10A DNA re-replication, Hoechst nuclear intensity, 48 h; further: nearly all actives have a fitted effect of over 50% in size
HT1080NT lethal – kills 2HG-producing HT-1080-NT fibrosarcoma cells. HT-1080-NT fibrosarcoma viability, CellTiter-Glo ATP luminescence, 48 h. Potency, µM (highest dose often 46.1 µM), most hits filed as cytotoxic. 360,000 compounds, 1.6% hits;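 further: NT is the 2HG producing partner of a matched IDH1 knockdown line; nearly all actives have a fitted effect of over 55% in size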
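Viability of the 2HG-overproducing fibrosarcoma line after 48 hours of compound exposure at 37 degrees C was determined by luminescence with CellTiter-Glo, and concentration-effect curves were then fitted and categorized.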
SW480 rerep – inducers of DNA re-replication in SW480 colon cancer cells | SW480 DNA re-replication, Hoechst DNA content imaging, 48 h | Potency, µM (doses to about 46.1 µM), hits mostly activators | 340,000 compounds, 1.8% hits | AID 624297; further: nearly all actives have a fitted effect of over 55% in size
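Cells (250 per well) received 23 nL compound or DMSO by pin tool and were kept 48 hr at 37 C, 5% CO2. Nuclei were then stained with Hoechst for 40 min and scanned for DNA content.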
HT1080 IDH1KD tx – toxicity to HT-1080 IDH1 knockdown cells (counter line). HT-1080 IDH1 knockdown viability, ATP luminescence, 48 h. Potency, µM (highest dose often 46.1 µM), most hits filed as cytotoxic. 360,000 compounds, 2% hits. AID 686971
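% activity derives from luminescence (CellTiter-Glo), normalised to DMSO and no-cell wells. HT-1080-IDH1KD cells, 750/well, had 48 h compound exposure at 37 °C.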
KB-3-1 tox – KB-3-1 parental cell cytotoxicity | KB-3-1 viability, CellTiter-Glo ATP luminescence, 72 h | Potency, µM (doses to about 46.1 µM), hits mostly cytotoxic | 400,000 compounds, 1.4% hits | AID 1347075; further: nearly all actives have a fitted effect of over 60% in size
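Using CellTiter-Glo luminescence, growth of non-resistant KB-3-1 adenocarcinoma cells is assessed 72 h after pin-tool compound addition at 37 °C. Normalized responses across the concentration series yield fitted curves.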
KB-V1 MDR tox – kills drug-selected multidrug resistant KB-V1 cells. KB-V1 MDR cells viability, CellTiter-Glo, 72 h. Potency, µM (highest dose often 46.1 µM), usual class: cytotoxic. 400,000 compounds, 3.4% hits; further: nearly all actives have a fitted effect of over 60% in size
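Luminescent ATP read-out (CellTiter-Glo, 10 min) measures survival of drug-selected KB-V1 MDR cells after 72 h, 37 degrees C compound exposure. Medium: phenol-red-free DMEM, 10% FBS. Values from fitted concentration-response curves.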
Large screens that a line does not name were inactive; ! = repeats disagree. The call rests on the fitted dose curve; in most records, active means well fitted curve in the direction sought with a large enough effect; inconclusive means small, poorly fitted or top-dose-only effect, or another doubt; inactive means no such curve, though single readings can be large; an effect the other way counts as inactive or inconclusive.

Cc1ccc(-c2nnc(NC(=O)CCS(=O)(=O)c3ccccc3)o2)c(C)c1	MCF10A rereplic inconclusive
CC(C)(C)NC(=O)CSc1nc(O)cc(=O)n1-c1ccccc1F	none
COc1ccc(C(NC(=O)C(C)C)c2ccc3cccnc3c2O)cc1 (stereo not drawn)	HT1080NT lethal 1.6µM, SW480 rerep inconclusive, HT1080 IDH1KD tx inconclusive, KB-V1 MDR tox inconclusive
O=C(C1CCCN(Cc2ccccc2)C1)N1CCc2ccccc2C1 (stereo not drawn)	KB-V1 MDR tox 23µM
CC(=O)Nc1ccc(SCC(=O)NCCc2ccc(F)cc2)cc1	HT1080NT lethal inconclusive, KB-3-1 tox inconclusive
O=C(C(=Cc1ccc(F)cc1)c1ccccc1)c1ccc(O)cc1	MCF10A rereplic inconclusive
Cc1ccc(CN2CC(C(=O)N3CCN(S(=O)(=O)c4cc(C)ccc4C)CC3)CC2=O)cc1 (stereo not drawn)	none
Cc1cc(-c2c(C(=O)N3CCOCC3)c(C)nn2-c2ccccc2)no1	none
O=C(COc1ccc(Cl)c(Cl)c1)NN1C(=O)C2C(C1=O)C1C=CC2C12CC2 (stereo not drawn)	SW480 rerep 1.03µM
COc1ccc(C(C(=O)NC2CCCC2)N(C(=O)c2snc(-c3ccc(F)cc3)c2N)c2cccc(F)c2)cc1 (stereo not drawn)	MCF10A rereplic inconclusive, SW480 rerep 20.6µM
Cc1ccc(SCc2nc(-c3ccccc3)no2)cc1	none
O=C1/C(=C/c2ccc([N+](=O)[O-])cc2)C=C(c2ccccc2)N1c1ccccc1	none
CCCCNc1c(-c2ccc(SC(C)CC)c(OC)c2)nc2ccc(C)cn12 (stereo not drawn)	MCF10A rereplic 16µM, SW480 rerep inconclusive, HT1080 IDH1KD tx inconclusive, KB-3-1 tox inconclusive, KB-V1 MDR tox inconclusive
Cc1ccc(CN=C(N)Nc2nc(C)cc(C)n2)cc1	MCF10A rereplic inconclusive, HT1080NT lethal 7.3µM, SW480 rerep 15µM, HT1080 IDH1KD tx 7.3µM, KB-3-1 tox 2.6µM
COc1cc(C(=O)N2CC(C)OC(C)C2)c([N+](=O)[O-])cc1OC (stereo not drawn)	KB-V1 MDR tox inconclusive
CCOC(=O)C1NN=C(C(=O)c2ccccc2)C1c1ccc(Cl)cc1 (stereo not drawn)	none
CC(C)C(NS(=O)(=O)c1cccs1)C(=O)NCCCN1CCCCCC1 (stereo not drawn)	none
Cc1ccc(OCC(=O)Nc2sc3c(c2C#N)CC(C)(C)NC3(C)C)cc1	HT1080NT lethal 20.6µM, HT1080 IDH1KD tx inconclusive
Cc1ccc(-n2nc3c(=O)n(CC(=O)c4ccc(F)cc4)nc(C)c3c2C)cc1	MCF10A rereplic inconclusive, KB-V1 MDR tox 2.9µM
Cc1ccccc1N1CC(O)(c2ccccc2)[N+]2=C1SCC2 (stereo not drawn)	none
O=C(N/N=C/c1ccc(-c2ccc([N+](=O)[O-])cc2)o1)C(O)c1ccccc1 (stereo not drawn)	SW480 rerep inconclusive
N/C(=N\OC(=O)c1ccc(Cl)c([N+](=O)[O-])c1)c1ccccn1	MCF10A rereplic 21µM, HT1080NT lethal inconclusive, SW480 rerep inconclusive, HT1080 IDH1KD tx 16µM
Cc1ccc(NC(=O)C(SCC(=O)O)c2ccccc2)cc1C (stereo not drawn)	none
O=C(NCc1ccccc1)C1CCCN(S(=O)(=O)c2cccnc2)C1 (stereo not drawn)	none
CN(C)C=NC1=NN(c2cccc(C(F)(F)F)c2)CC1	KB-3-1 tox 20.6µM, KB-V1 MDR tox 2.06µM
O=C(Cc1cccs1)N(Cc1cccs1)C1(C(=O)NC2CCCC2)CCCCC1	KB-3-1 tox inconclusive, KB-V1 MDR tox 8.2µM
Nc1cccnc1S(=O)(=O)c1cccc(C(F)(F)F)c1	SW480 rerep 2.91µM
COc1ccc(C(=O)CSc2nnc(CCc3ccccc3)n2-c2ccccc2)cc1	MCF10A rereplic 7.3µM, KB-V1 MDR tox 9.2µM
O=C(CSCc1cccc(F)c1)N1CCN(c2ccccc2)CC1	KB-V1 MDR tox 21µM
Cc1ccc(-n2nnnc2C(Cl)(Cl)c2nnnn2-c2ccc(C)cc2)cc1	HT1080NT lethal inconclusive, HT1080 IDH1KD tx 5.62µM, KB-V1 MDR tox inconclusive
C=CCNC(=S)NNC(=O)c1ccc(Br)cc1	KB-3-1 tox 14.6µM, KB-V1 MDR tox 11.6µM
CC(C)[C@@H]1CC[C@@H](C)C[C@H]1OC(=O)C[n+]1cc(-c2ccc(Cl)cc2)n2c1CCCCC2	MCF10A rereplic inconclusive, HT1080NT lethal 6.51µM, SW480 rerep inconclusive, HT1080 IDH1KD tx 7.31µM, KB-3-1 tox inconclusive
O=C(NC(=S)N(Cc1ccccc1)Cc1ccccc1)c1ccccc1F	SW480 rerep 1.6µM
CCC(C)N(C(=O)c1csnn1)C(C(=O)NCc1ccc(F)cc1)c1ccco1 (stereo not drawn)	KB-V1 MDR tox 16µM
CN(c1ccccc1)S(=O)(=O)c1ccc(NC(=O)c2ccc(F)cc2)cc1	MCF10A rereplic inconclusive
Cc1cc(=O)[nH]c2c(C)c(N)ccc12	none
Cc1ccccc1-c1cc(C(=O)Nc2sc(C(=O)OC(C)C)c(C)c2C#N)c2ccccc2n1	MCF10A rereplic inconclusive, HT1080NT lethal inconclusive, SW480 rerep inconclusive, HT1080 IDH1KD tx inconclusive, KB-3-1 tox 5.2µM, KB-V1 MDR tox 8.2µM
Cc1ccc(C(=O)CSc2nnc3c4ccccc4nc(C(C)(C)C)n23)cc1	MCF10A rereplic 6.5µM, SW480 rerep 13µM, KB-3-1 tox 23µM, KB-V1 MDR tox inconclusive
CCCCCn1nc(C(=O)N2CCc3ccccc32)c2ccccc2c1=O	KB-3-1 tox inconclusive
Cc1sc(NC(=O)c2cc(-c3ccc(Cl)cc3)nc3ccccc23)c(C(N)=O)c1C	MCF10A rereplic 18µM, SW480 rerep inconclusive
O=C(CN(c1cccc(C(F)(F)F)c1)S(=O)(=O)c1ccc(Cl)c([N+](=O)[O-])c1)NCc1ccccc1Cl	MCF10A rereplic 4.6µM, SW480 rerep inconclusive
COc1ccc(CS(=O)(=O)CC(C)(O)c2ccc(Cl)cc2)cc1 (stereo not drawn)	none
COC(=O)/C(=C(/F)Sc1cc(C)c(O)c(C)c1)C(F)(F)F	MCF10A rereplic 25.9µM, SW480 rerep inconclusive, HT1080 IDH1KD tx inconclusive, KB-3-1 tox inconclusive
O=C(Oc1cccc2cccnc12)c1ccc(N2C(=O)C3C4CCC(C4)C3C2=O)cc1 (stereo not drawn)	MCF10A rereplic 15µM, HT1080NT lethal 16µM, SW480 rerep 18µM, HT1080 IDH1KD tx 13µM

Compound activity (PubChem)
